“And” between values parts separate entries of the source, which are not always exact repeats. Equal entries are not always repeated. Among all 650,000 compounds or so, about 850 (0.13%) were called active. Many of the other results were omitted from the sample, so actives are more common in it than they were. A number with no mark means an inactive call. Cut-off read from the data, not from the text of the source: active = normalized activity above about 1.9%; inactive = the rest.

For this assay, the target named is F-box/WD repeat-containing protein 7 (Homo sapiens) (UniProt Q969H0). The assay can be described thus: FBW7 E3 ligase activators, primary screen, biochemical, AlphaScreen, human (AID 1259310).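 Note: purified mutant Fbw7 with reduced substrate affinity.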 Particulars: AlphaScreen FBW7–phospho-cyclin E peptide binding, activator screen; at 26.1 µM; hits give high values.
F-box/WD repeat-containing protein 7 (Homo sapiens), sequence (Q969H0 whole entry, looked up): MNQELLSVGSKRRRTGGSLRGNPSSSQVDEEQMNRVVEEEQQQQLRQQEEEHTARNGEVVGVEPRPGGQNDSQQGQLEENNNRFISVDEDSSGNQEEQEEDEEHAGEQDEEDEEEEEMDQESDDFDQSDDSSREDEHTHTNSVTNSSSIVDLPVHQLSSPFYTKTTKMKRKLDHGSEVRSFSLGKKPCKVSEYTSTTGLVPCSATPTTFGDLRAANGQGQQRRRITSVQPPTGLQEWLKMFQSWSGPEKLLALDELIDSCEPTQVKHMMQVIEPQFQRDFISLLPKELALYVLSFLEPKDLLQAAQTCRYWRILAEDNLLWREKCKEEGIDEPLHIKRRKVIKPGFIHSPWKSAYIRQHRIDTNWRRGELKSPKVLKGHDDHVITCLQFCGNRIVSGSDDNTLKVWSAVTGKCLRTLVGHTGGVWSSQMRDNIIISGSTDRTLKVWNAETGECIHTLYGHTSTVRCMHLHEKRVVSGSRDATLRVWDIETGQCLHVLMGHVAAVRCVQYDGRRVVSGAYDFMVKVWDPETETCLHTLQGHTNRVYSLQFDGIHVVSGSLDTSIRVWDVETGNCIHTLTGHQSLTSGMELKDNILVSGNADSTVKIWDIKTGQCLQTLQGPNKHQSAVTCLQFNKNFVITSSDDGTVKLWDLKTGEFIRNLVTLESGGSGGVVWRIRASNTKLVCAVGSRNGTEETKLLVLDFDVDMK
Turning to `CCOC(=O)/C(C#N)=C/c1ccc(N2CCCCC2)cc1`, the normalized activity (activation) was 1.85% (active).

Take `O=c1[nH]c(N2CCOCC2)nc2c1CN(Cc1ccccc1Cl)CC2`: the normalized activity (activation) was -0.04%.

`COc1cccc(-c2nc(C3CCCN(C(=O)CC(C)CC(=O)O)C3)n3ccccc23)c1` (centres undefined): the normalized activity (activation) is 0.94%.

Turning to `CC1CCCN(S(=O)(=O)c2ccc3c(c2)OCC(=O)N3)C1` (centres undefined), the normalized activity (activation) is 0.17%.

For the compound `CN(C)CCNC(=O)c1ccc(-c2cnc3c(NCc4ccc(F)cc4)nccn23)cc1`, the normalized activity (activation) is -0.01%.

Consider `O=C(CSc1ncc(-c2ccccc2)[nH]1)Nc1ccc(Br)cc1`, for which the normalized activity (activation) was -0.02%.

As to `COc1ccc(Br)cc1CN(C)Cn1cnc2ccccc21`, the normalized activity (activation) is -0.03%.

For the compound `O=C(COC(=O)c1ccccc1F)NCc1ccco1`, the normalized activity (activation) was -0.11%.

Regarding `CCc1c(C)c(C#N)c2nc3ccccc3n2c1-n1ccnc1`, the normalized activity (activation) was 2.07% (active).

Consider `COc1cccc(C(=O)N2CCN(C(=O)c3cccc(OC)c3)CC2)c1`, for which the normalized activity (activation) is 0%.

Consider `COCCn1nnnc1C(c1cc2cc(C)cc(C)c2[nH]c1=O)N1CCOCC1` (centres undefined), for which the normalized activity (activation) was 2.29% (active).

`COc1ccccc1NC(=O)c1c(C)nc(SCC(=O)c2ccccc2)c(C#N)c1-c1ccc(C)o1`: the normalized activity (activation) is -0.03%.

`CC(C)CNC(=O)c1ccccc1I`: the normalized activity (activation) was 1.93% (active).

With `COc1nc(N=C(N)N)nc2c(C)cccc12`, the normalized activity (activation) is -0.06%.

As for `COC(=O)c1c(OCc2ccncc2)cc(=O)n2c1CCN(CCCSC)CC2`, the normalized activity (activation) is 0%.

Regarding `COCCn1nnnc1C(c1cc2cc(C)c(C)cc2[nH]c1=O)N1CCCCC1` (centres undefined), the normalized activity (activation) is -0.02%.

Take `C=CCNC(=O)c1cc2c(=O)n3cccc(C)c3nc2n1C`: the normalized activity (activation) was 0.17%.

As to `CCn1c(=N)n(CC(=O)c2cccc(OC)c2)c2ccccc21`, the normalized activity (activation) is 2.64% (active).

Take `COc1ccccc1C1N(Cc2ccccc2)CCN1Cc1ccccc1`: the normalized activity (activation) was 0.1%.

For `O=C(COc1cccc([N+](=O)[O-])c1)N/N=C/c1ccc(O)c([N+](=O)[O-])c1`, the normalized activity (activation) was -0.11%.

With `CCOc1ccc(C(=O)Nc2ccccc2I)cc1[N+](=O)[O-]`, the normalized activity (activation) is -0.08%.

With `Fc1ccc(C2CC(c3cccs3)=NN2c2nc(-c3ccccc3)cs2)cc1` (centres undefined), the normalized activity (activation) was -0.01%.

Turning to `CCCCNC(=O)CSc1nnc2c(n1)[nH]c1ccccc12`, the normalized activity (activation) was 0.16%.

As for `Cc1ncn(-c2ccc(Nc3cc(-c4cnn(C(C)C)c4-c4ccc(F)cc4)ccn3)cc2)n1`, the normalized activity (activation) was 0.79%.

In the case of `Nc1nnc(-c2ccc(Cn3c(-c4cncs4)nc4ccccc43)cc2)s1`, the normalized activity (activation) was 0.1%.

Take `CC[N+](C)(CC)CCNC(=O)c1c(O)c2c([nH]c1=O)CCCC2`: the normalized activity (activation) was 2.05% (active).

`O=C1CC(c2noc(-c3ccco3)n2)CN1c1ccccc1` (centres undefined): the normalized activity (activation) was -0.17%.

Take `COc1cccc(OC)c1C(=O)OCC(=O)NC1CCCCC1C` (centres undefined): the normalized activity (activation) is -0.19%.

On to `Cc1cc(Nc2ccc(Cl)cc2)n2c(nc3ccccc32)c1C#N`, for which the normalized activity (activation) is -0.02%.

For `COc1ccc(/C=N/Nc2nc3nonc3nc2Nc2cccc(C)c2)cc1OC`, the normalized activity (activation) is -0.17%.

Take `CC(=O)Nc1ccc(Nc2nc(Nc3ccncn3)nc3nc[nH]c23)cc1`: the normalized activity (activation) was 0.11%.

For the compound `CC(C)OCCCNC(=O)Nc1cccc(Cl)c1`, the normalized activity (activation) is 0.02%.

Turning to `COc1cccc(-c2nc(-c3ccccc3)c(-c3ccccc3)[nH]2)c1O`, the normalized activity (activation) is -0.07%.

Regarding `COc1cccc(NC(=O)Nc2cc(OC)cc(OC)c2)c1`, the normalized activity (activation) was -0.06%.

As to `CC(C)CC(C(=O)NC1CCCC1)N(C(=O)c1snc(C(N)=O)c1N)C1CCCC1` (centres undefined), the normalized activity (activation) is 0.18%.

`C=CCOC(=O)C1=C(C)Nc2c(c(=O)n(C)c(=O)n2C)C1c1ccc2c(c1)OCO2` (centres undefined): the normalized activity (activation) is 0.09%.

For the compound `O=c1[nH]c(C2COc3ccc(F)cc3C2)nc2ccc(-c3cn[nH]c3)cc12` (centres undefined), the normalized activity (activation) was -0.05%.

In the case of `N/C(=N\OC(=O)CCCOc1ccc(Cl)cc1Cl)c1nonc1N`, the normalized activity (activation) is 4.98% (active).

Consider `Cc1ncn(-c2ccc(Nc3cc(-c4nocc4-c4ccccn4)ccn3)cc2)n1`, for which the normalized activity (activation) was 2.76% (active).

Turning to `CCOC(=O)/C(C#N)=C/c1cc(C)n(-c2ccc(C(=O)OCC)cc2)c1C`, the normalized activity (activation) was -0.1% and -0.13%.

`COc1cc(Nc2nc(-c3c(C)noc3C)nc3c2ncn3-c2ccccc2)cc(OC)c1OC`: the normalized activity (activation) is 14.2% (active).

As to `COC(=O)COc1ccc(S(=O)(=O)N2CCN(c3cc(Cl)ccc3C)CC2)cc1`, the normalized activity (activation) is -0.32%.

Consider `COc1ccccc1NS(=O)(=O)c1cccc(NC(=O)c2cc(=O)[nH]c(=O)[nH]2)c1`, for which the normalized activity (activation) is -0.11%.

In the case of `COc1ccc(CC(=O)NNC(=O)c2ccccc2Cl)cc1`, the normalized activity (activation) is -0.11%.

`Cc1ccc(C(=O)NC(C)C(c2cccs2)N2CCN(C)CC2)cc1` (centres undefined): the normalized activity (activation) was -0.03%.

As to `O=C(CSc1nnc(Nc2ccccc2)s1)c1ccc(F)cc1`, the normalized activity (activation) is -0.08%.

Turning to `Cc1noc(C)c1-c1nc(N)c2ncn(-c3ccccc3)c2n1`, the normalized activity (activation) is -0.05%.

As to `O=C(O)CCCN1C(=O)C(=O)/C(=C(\O)c2ccccc2)C1c1cccc(F)c1` (centres undefined), the normalized activity (activation) was -0.31%.

As to `CSCCNC(=O)CCc1nnc(C2(c3ccc(Cl)cc3)CCC2)o1`, the normalized activity (activation) is 0.03%.

`COc1cc(Nc2nc(-c3c(C)noc3C)nc3c2ncn3C2CCCCC2)cc(OC)c1OC`: the normalized activity (activation) was -0.17%.

For the compound `O=S(=O)(NC1CCCCC1Sc1ncn[nH]1)c1ccc(Cl)cc1` (centres undefined), the normalized activity (activation) is 0%.

Consider `Cc1ccc2nc(SCC(=O)Nc3ccccc3C(N)=O)[nH]c2c1`, for which the normalized activity (activation) was 0.11%.

Turning to `O=C1C(=O)N(c2nc3ccccc3s2)C(c2ccc(O)cc2)/C1=C(\O)c1ccc(Cl)cc1` (centres undefined), the normalized activity (activation) was -0.15%.

As for `Cc1c(NC(=O)c2ccc(Br)cc2)cccc1-c1nc2ccccc2o1`, the normalized activity (activation) was 0.17%.

With `Cc1ccc(N=c2scc(C)n2CCCO)cc1`, the normalized activity (activation) was -0.38%.

Consider `NC(=O)CSc1ccc2nnc(-c3ccccn3)n2n1`, for which the normalized activity (activation) was 69.7% (active).

Take `COc1ccc(C2CC(c3cccs3)=NN2c2ccccc2)cc1` (centres undefined): the normalized activity (activation) was 8.78% (active).

On to `CCc1nn(CC(=O)NCc2cccs2)c(=O)c2cc3ccsc3n12`, for which the normalized activity (activation) is -0.13%.

As to `Cc1ccccc1Nc1nc(-c2c(C)nc3ncccn23)cs1`, the normalized activity (activation) is 0.01%.

Take `Cc1cc(C(=O)C(=O)c2nccn2C)c(C)n1C`: the normalized activity (activation) was 0.04%.

Consider `O=C(O)CSc1ccc2nnc(-c3ccc(F)cc3)n2n1`, for which the normalized activity (activation) is 0.39%.

For `CC(=O)c1ccc(N2C(=O)C3C(C2=O)C2(C)c4ccccc4C3(C)c3ccccc32)cc1` (centres undefined), the normalized activity (activation) is -0.19%.

With `Cc1cc(C)nc(/N=C(\N)N2CCOCC2)n1`, the normalized activity (activation) was 0.35%.

In the case of `O=C(COc1ccc(Cl)cc1)NNC(=O)C(Cc1ccccc1)N1C(=O)c2ccccc2C1=O` (centres undefined), the normalized activity (activation) was 0.06%.

Turning to `CC(C)N(Cc1ccccc1)C(=O)c1cc2c(=O)n3ccccc3nc2n1C`, the normalized activity (activation) is 0.69%.

`CCOC(=O)c1cnc2cc(C(F)(F)F)ccc2c1Nc1ccccc1F`: the normalized activity (activation) was -0.08%.

`NC(=O)CN(c1ccccc1)S(=O)(=O)c1ccccc1[N+](=O)[O-]`: the normalized activity (activation) is -0.14%.

Regarding `CNc1cc(-c2ccnc(Nc3ccc(-n4cnc(C)n4)cc3)c2)no1`, the normalized activity (activation) is 0.51%.

As to `COc1c(Cl)cc(Cl)cc1C(=O)Nc1ccccc1[N+](=O)[O-]`, the normalized activity (activation) was -0.17%.

On to `Cc1ccc(C)c(C(=O)Nc2ncc(S(=O)(=O)c3ccc([N+](=O)[O-])cc3)s2)c1`, for which the normalized activity (activation) was -0.16%.

With `Cc1ccc(C(C)C)c(OCC(=O)Oc2ccc3c(c2)oc(=O)c2ccccc23)c1`, the normalized activity (activation) was -0.05%.

Regarding `Cc1cc(S(=O)(=O)Nc2ccc(Br)cc2)c(C)c(S(=O)(=O)c2ccc(Cl)cc2)c1`, the normalized activity (activation) is 0.11%.

Take `CCOc1ccc2nc(NC(=O)c3cccc(C(=O)OC)n3)sc2c1`: the normalized activity (activation) was -0.02%.

Take `COCCn1nnnc1C(c1cc2ccc(C)cc2[nH]c1=O)N1CCCC1` (centres undefined): the normalized activity (activation) is -0.04%.

In the case of `C#CCN(C)C(=O)c1c(C(F)(F)F)nc2c(OC)cccn12`, the normalized activity (activation) is 1.94% (active).

Turning to `CC(C)NCCOCCOc1cccc(Br)c1`, the normalized activity (activation) was 0.35%.

Regarding `COc1ccc(OC)c(NS(=O)(=O)c2ccc(NC(=O)COc3ccccc3)cc2)c1`, the normalized activity (activation) is -0.06%.

With `CC1=C(C#N)C(=O)N(CCCO)C(=O)/C1=C\c1ccc(-c2ccc(Cl)cc2)o1`, the normalized activity (activation) was -0.06%.

In the case of `CCN(CC)c1ccc2nnc(CCC(=O)Nc3ccc(C(=O)OC)cc3)n2n1`, the normalized activity (activation) is 0.06%.

As for `O=C(c1cnsc1)N1CCC(c2[nH]ncc2-c2ccncc2)CC1`, the normalized activity (activation) was 2.18% (active).

Regarding `COc1ccccc1-c1cnc2c(NCc3cccs3)nccn12`, the normalized activity (activation) was -0.21%.

In the case of `Cc1ccc2[nH]cc(C(=O)c3ccccc3)c(=O)c2c1`, the normalized activity (activation) was 0.18%.

On to `CC(=O)Nc1ccc(Nc2nc(Nc3ccc(-n4ccnc4)cc3)nc3c2ncn3-c2ccsc2)cc1`, for which the normalized activity (activation) was -0.15%.

As to `Cc1c(C(=O)N2CCOCC2)oc2c1-c1nn(CC(=O)NC(C)c3ccccc3)cc1CC2` (centres undefined), the normalized activity (activation) was -0.04%.

Regarding `CCC(C)(C(=O)Nc1ccc2c(c1)OCCO2)N(Cc1ccco1)C(=O)c1ccccc1O` (centres undefined), the normalized activity (activation) is -0.01%.

Turning to `Cc1c(Cc2ccccc2)c(N2CCCCC2)n2c(nc3ccccc32)c1C#N`, the normalized activity (activation) is 0.12%.

As to `CCC(C)(C)C(=O)Nc1ccc(S(N)(=O)=O)cc1`, the normalized activity (activation) was -0.09%.

Regarding `COc1ccc(Cl)cc1C(=O)Nc1cccc(-c2nc3cc(Cl)ccc3o2)c1C`, the normalized activity (activation) is 0.2%.

For `CN1CCN(c2nc3c(c(=O)n(C)c(=O)n3C)n2CC(=O)c2ccc(Br)cc2)CC1`, the normalized activity (activation) is 0.05%.
